Experimental findings from PubChem BioAssay (EPA / NIEHS) are described below.

Results filed as inconclusive are left out. Active and inactive are the calls of the source. Rule for the calls, unless noted: active = hit-call score of the fitted dose curve at least 0.9, where 1 is the maximum; inactive = score below 0.9.

Test [1] in a line: ATG_Sox_CIS: Attagene CIS-FACTORIAL HepG2 Assay for human SRY-box transcription factor (SOX) (AID 2282960). The following applies: HepG2 Attagene cis-factorial SOX reporter, mRNA; actives raise or lower the signal. The essentials: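 Cells were transfected with reporter constructs under cis-regulatory promoters, then exposed to chemicals for 24 h. Reporter transcripts were quantified by fluorescence after RT-PCR and capillary electrophoresis; activity was fitted in both directions against DMSO.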

Test [2] has as its target Transcription factor Sp1 (Homo sapiens) (UniProt P08047). As to the kind of experiment: ATG_Sp1_CIS: Attagene CIS-FACTORIAL HepG2 Assay for human Specificity Protein 1 (Sp1) (AID 2282961). Particulars: HepG2 Sp1 cis-reporter transcription, actives raise or lower the signal. The essentials: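 Measures mRNA induction of an Sp1-linked reporter in HepG2 cells 24 h post-dosing. Multiplexed reporters read by RT-PCR and capillary electrophoresis; DMSO serves as negative control and baseline.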

The nature of test [3]: ATG_SREBP_CIS: Attagene CIS-FACTORIAL HepG2 Assay for human Sterol Regulatory Element Binding (SREBP) (AID 2282962). Particulars: HepG2 Attagene cis-factorial SREBP reporter, mRNA; actives raise or lower the signal. The essentials: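 Readout: fluorescent reporter-transcript peaks resolved by capillary electrophoresis after RT-PCR. Cells were human HepG2 carrying transfected cis-promoter reporter constructs, dosed for 24 h. Gain or loss of signal was fitted against DMSO controls.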

The target of test [4] is Signal transducer and activator of transcription 3 (Homo sapiens) (UniProt P40763). The test can be described thus: ATG_STAT3_CIS: Attagene CIS-FACTORIAL HepG2 Assay for human Signal Transducer and Activator of Transcription 3 (STAT3) (AID 2282963). Particulars: HepG2, Attagene cis-factorial STAT3 reporter transcription; actives raise or lower the signal. The essentials:
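Uses human liver HepG2 transiently carrying cis-regulated reporter transcription units. Following 24 h dosing, reporter mRNA induction was detected by RT-PCR and capillary electrophoresis, analysed bidirectionally versus DMSO.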

Test [5] can be described thus: ATG_TCF_b_cat_CIS: Attagene CIS-FACTORIAL HepG2 Assay for human T-Cell-Factor with beta-catenin (TCF/b-cat) (AID 2282965). Particulars: HepG2 TCF/beta-catenin cis-reporter transcription, actives raise or lower the signal. In outline:
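In this cis-format system, transfected HepG2 cells report endogenous transcription factor activity. Readout after 24 h exposure is reporter transcript abundance from RT-PCR and capillary electrophoresis, analysed for gain or loss of signal versus DMSO.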

Test [6] is described as follows: ATG_TAL_CIS: Attagene CIS-FACTORIAL HepG2 Assay for human TAL Basal Promoter (AID 2282966).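 Note: background control endpoint measuring basal TAL promoter reporter mRNA not a specific factor.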 Particulars: HepG2 Attagene cis-factorial TAL promoter reporter; actives raise or lower the signal. The essentials:
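HepG2, transient MRTU transfection, 24 h compound exposure; RNA → oligo(dT) RT → PCR → 6-FAM primer extension → HpaI digest → CE fluorescence. Bidirectional curve fit vs DMSO. Background-control readout.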

A short description of test [7]: ATG_TGFb_CIS: Attagene CIS-FACTORIAL HepG2 Assay for human Transforming Growth Factor (TGF) (AID 2282967). Particulars: HepG2 Attagene CIS TGFb reporter, mRNA transcription; actives raise or lower the signal. In outline:
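Readout: fluorescently labeled reporter cDNA fragments resolved by capillary electrophoresis after RT-PCR. Transfected HepG2 cells dosed for 24 h; endogenous TF activity at TGFB1-linked cis element; gain or loss fitted relative to DMSO.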

Test [8] can be described thus: ATG_VDRE_CIS: Attagene CIS-FACTORIAL HepG2 Assay for human Vitamin D Receptor Element (VDRE) (AID 2282968). The following applies: HepG2 VDRE cis-reporter transcription, actives raise or lower the signal. The essentials:
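Transfected HepG2 reporter cells, chemical treatment 24 h. RNA isolated, cDNA amplified with reporter-specific primers, products analysed by capillary electrophoresis. Endpoint fitted in both directions versus DMSO.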

In test [9] the target is Steroid hormone receptor ERR1 (Homo sapiens) (UniProt P11474). As to the kind of experiment: ATG_ERRa_TRANS: Attagene TRANS-FACTORIAL HepG2 Assay for human Estrogen-Related Receptor alpha (ERRa) (AID 2282971; active = hit-call score of the fitted dose curve at least 0.9, where 1 is the maximum). The following applies: HepG2 Attagene TRANS reporter, ERRa transactivation. The essentials: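 Transfected HepG2, 24 h dosing, ERRa-Gal4 chimera driving GAL4-UAS reporter. Readout: reporter mRNA via RT-PCR plus capillary electrophoresis (fluorescence). Positive direction vs DMSO control.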
Steroid hormone receptor ERR1 (Homo sapiens), sequence (P11474 whole entry, looked up, the tested form may be a part): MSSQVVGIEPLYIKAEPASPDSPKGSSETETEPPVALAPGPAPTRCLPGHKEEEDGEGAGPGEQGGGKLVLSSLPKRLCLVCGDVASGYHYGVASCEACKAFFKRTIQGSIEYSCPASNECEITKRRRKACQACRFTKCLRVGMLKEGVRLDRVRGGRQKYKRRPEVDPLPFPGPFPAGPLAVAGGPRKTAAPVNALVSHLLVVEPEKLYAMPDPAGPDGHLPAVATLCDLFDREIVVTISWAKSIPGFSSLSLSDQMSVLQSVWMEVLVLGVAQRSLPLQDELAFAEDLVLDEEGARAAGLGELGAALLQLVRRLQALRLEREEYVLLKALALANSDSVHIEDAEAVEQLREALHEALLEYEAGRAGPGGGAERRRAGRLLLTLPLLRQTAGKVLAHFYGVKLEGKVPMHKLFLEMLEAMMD

Test [10] has as its target X-box-binding protein 1 (Homo sapiens) (UniProt P17861). As to the kind of experiment: ATG_Xbp1_CIS: Attagene CIS-FACTORIAL HepG2 Assay for human X-box Binding Protein 1 (XBP1) (AID 2282972). The following applies: HepG2 XBP1 cis-element reporter, Attagene multiplex; actives raise or lower the signal. The essentials:
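Read-out: fluorescent reporter mRNA fragments resolved by capillary electrophoresis after RT-PCR. Human HepG2 liver cells carried transfected cis-promoter reporter units and were exposed to chemicals for 24 hours. Gain or loss of signal fitted relative to DMSO baseline.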

Test [11] in a line: ATG_M_19_TRANS: Attagene TRANS-FACTORIAL HepG2 Assay for M19 Transcription Factor (Internal Marker) (AID 2282974; active = hit-call score of the fitted dose curve at least 0.9, where 1 is the maximum). The following applies: HepG2 Attagene TRANS-FACTORIAL M19 internal marker reporter. The essentials: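 After transfection of HepG2 with GAL4-UAS-driven reporter constructs, cells are dosed for 24 h. Total RNA is reverse-transcribed, reporter sequences PCR-amplified and labelled, then HpaI-digested and sized by capillary electrophoresis.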

Test [12] addresses Oxysterols receptor LXR-beta (Homo sapiens) (UniProt P55055). The test can be described thus: ATG_LXRb_TRANS: Attagene TRANS-FACTORIAL HepG2 Assay for human Liver X Receptor beta (LXRb) (AID 2282981; active = hit-call score of the fitted dose curve at least 0.9, where 1 is the maximum). The following applies: HepG2 Attagene TRANS GAL4-LXRb reporter, mRNA. The essentials: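 Liver-derived HepG2 cells transfected with Gal4-responsive reporters were dosed for 24 h. Activation was scored as rise in reporter mRNA, by RT-PCR and capillary electrophoresis, above DMSO baseline.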

For test [13], the target named is Estrogen receptor (Homo sapiens) (UniProt P03372). The test can be described thus: ATG_ERa_TRANS: Attagene TRANS-FACTORIAL HepG2 Assay for human Estrogen Receptor alpha (ERa) (AID 2282970; active = hit-call score of the fitted dose curve at least 0.9, where 1 is the maximum). The following applies: HepG2 Attagene TRANS ERa GAL4 reporter, mRNA. The essentials: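 Reporter mRNA induction after 24 hours, detected by fluorescent RT-PCR and capillary electrophoresis, gives the read-out. Cells are HepG2 transiently transfected with GAL4-UAS reporter transcription units responding to chimeric NR-Gal4. Activity is taken as gain of signal over DMSO baseline.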
Estrogen receptor (Homo sapiens), sequence (P03372 whole entry, looked up, the tested form may be a part): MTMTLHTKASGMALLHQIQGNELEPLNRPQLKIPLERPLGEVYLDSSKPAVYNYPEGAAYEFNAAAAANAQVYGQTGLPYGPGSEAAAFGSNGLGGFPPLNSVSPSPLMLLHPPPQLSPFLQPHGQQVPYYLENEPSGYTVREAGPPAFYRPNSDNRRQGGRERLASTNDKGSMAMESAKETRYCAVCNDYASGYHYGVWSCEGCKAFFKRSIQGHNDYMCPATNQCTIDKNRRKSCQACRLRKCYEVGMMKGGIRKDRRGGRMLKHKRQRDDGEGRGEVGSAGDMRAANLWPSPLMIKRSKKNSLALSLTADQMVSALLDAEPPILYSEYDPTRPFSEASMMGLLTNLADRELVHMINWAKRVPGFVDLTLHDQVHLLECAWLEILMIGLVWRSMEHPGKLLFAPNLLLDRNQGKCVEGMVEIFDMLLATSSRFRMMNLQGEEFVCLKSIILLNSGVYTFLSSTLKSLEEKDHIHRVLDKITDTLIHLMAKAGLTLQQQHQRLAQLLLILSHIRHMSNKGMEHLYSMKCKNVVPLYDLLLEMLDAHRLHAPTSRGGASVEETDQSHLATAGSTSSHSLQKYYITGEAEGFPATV

A short description of test [14]: ATG_GAL4_TRANS: Attagene TRANS-FACTORIAL HepG2 Assay for GAL4 (Internal Marker) (AID 2282976; active = hit-call score of the fitted dose curve at least 0.9, where 1 is the maximum). The following applies: HepG2 Attagene TRANS GAL4 internal marker reporter. The essentials: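 RT-PCR/capillary electrophoresis readout of reporter mRNA. HepG2, transient MRTU transfection (GAL4-UAS reporters), 24 h compound exposure. Background-control endpoint, positive direction vs DMSO baseline.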

In test [15] the target is Nuclear receptor subfamily 1 group I member 3 (Homo sapiens) (UniProt Q14994). The test can be described thus: ATG_CAR_TRANS: Attagene TRANS-FACTORIAL HepG2 Assay for human Constitutive Androstane Receptor (CAR) (AID 2282969; active = hit-call score of the fitted dose curve at least 0.9, where 1 is the maximum;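 note: activators raise reporter mRNA above DMSO so AC50 marks induction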). The following applies: HepG2 Attagene TRANS-FACTORIAL CAR reporter. The essentials: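 Steps: transient transfection of HepG2 with multiple GAL4-UAS reporter units; 24 h compound incubation; RNA isolation, RT-PCR, 6-FAM primer extension, HpaI digest; capillary electrophoresis. Gain-of-signal relative to DMSO negative control.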
Nuclear receptor subfamily 1 group I member 3 (Homo sapiens), sequence (Q14994 whole entry, looked up, the tested form may be a part): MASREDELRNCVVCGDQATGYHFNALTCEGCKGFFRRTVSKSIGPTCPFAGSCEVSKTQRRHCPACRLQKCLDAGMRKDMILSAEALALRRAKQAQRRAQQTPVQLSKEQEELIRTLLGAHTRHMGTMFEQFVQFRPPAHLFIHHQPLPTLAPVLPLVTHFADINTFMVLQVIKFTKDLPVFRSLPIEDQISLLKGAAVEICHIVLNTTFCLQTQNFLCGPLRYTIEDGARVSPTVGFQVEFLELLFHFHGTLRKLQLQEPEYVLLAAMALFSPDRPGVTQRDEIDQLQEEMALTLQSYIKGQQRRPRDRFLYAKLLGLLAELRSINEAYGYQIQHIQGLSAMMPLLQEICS

Test [16] addresses Glucocorticoid receptor (Homo sapiens) (UniProt P04150). The test can be described thus: ATG_GR_TRANS: Attagene TRANS-FACTORIAL HepG2 Assay for human Glucocorticoid Receptor (GR) (AID 2282978; active = hit-call score of the fitted dose curve at least 0.9, where 1 is the maximum;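 note: activators score as hits since higher reporter transcript over DMSO is fitted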). The following applies: HepG2 Attagene TRANS GR reporter, mRNA transcription. The essentials:
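Multiplexed TRANS reporter system, HepG2; 24 h exposure; RNA → oligo(dT) RT → reporter-specific PCR → 6-FAM primer extension → HpaI cut → CE fluorescence. Gain-of-signal vs DMSO.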

Signal transducer and activator of transcription 3 (Homo sapiens), sequence (P40763 whole entry, looked up): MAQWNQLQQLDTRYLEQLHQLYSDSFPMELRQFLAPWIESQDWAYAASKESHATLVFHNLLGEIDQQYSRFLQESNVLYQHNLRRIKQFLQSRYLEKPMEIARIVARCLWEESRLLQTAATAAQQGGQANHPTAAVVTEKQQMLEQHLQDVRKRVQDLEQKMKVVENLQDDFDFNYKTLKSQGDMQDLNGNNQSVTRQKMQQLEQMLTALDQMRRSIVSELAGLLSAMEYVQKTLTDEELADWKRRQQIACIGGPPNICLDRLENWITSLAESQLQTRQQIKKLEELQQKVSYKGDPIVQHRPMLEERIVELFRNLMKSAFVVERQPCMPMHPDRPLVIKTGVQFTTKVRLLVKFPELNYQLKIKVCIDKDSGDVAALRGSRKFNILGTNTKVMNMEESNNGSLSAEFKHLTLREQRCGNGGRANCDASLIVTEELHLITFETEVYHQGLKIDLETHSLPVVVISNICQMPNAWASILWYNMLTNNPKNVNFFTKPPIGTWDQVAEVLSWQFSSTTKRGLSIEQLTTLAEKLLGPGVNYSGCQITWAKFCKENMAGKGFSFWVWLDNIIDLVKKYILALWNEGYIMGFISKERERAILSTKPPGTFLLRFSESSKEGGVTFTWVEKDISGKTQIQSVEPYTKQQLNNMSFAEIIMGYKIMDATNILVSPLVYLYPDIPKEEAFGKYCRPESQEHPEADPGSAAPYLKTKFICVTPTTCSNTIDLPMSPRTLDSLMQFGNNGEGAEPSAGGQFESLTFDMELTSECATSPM
X-box-binding protein 1 (Homo sapiens), sequence (P17861 whole entry, looked up, the tested form may be a part): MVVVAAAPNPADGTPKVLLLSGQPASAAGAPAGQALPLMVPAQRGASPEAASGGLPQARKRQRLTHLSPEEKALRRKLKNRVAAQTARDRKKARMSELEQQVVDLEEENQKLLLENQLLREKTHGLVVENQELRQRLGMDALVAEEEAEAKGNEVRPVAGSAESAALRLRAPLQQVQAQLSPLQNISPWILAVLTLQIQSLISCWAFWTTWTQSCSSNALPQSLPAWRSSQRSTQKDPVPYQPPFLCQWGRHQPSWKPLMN
Transcription factor Sp1 (Homo sapiens), sequence (P08047 whole entry, looked up): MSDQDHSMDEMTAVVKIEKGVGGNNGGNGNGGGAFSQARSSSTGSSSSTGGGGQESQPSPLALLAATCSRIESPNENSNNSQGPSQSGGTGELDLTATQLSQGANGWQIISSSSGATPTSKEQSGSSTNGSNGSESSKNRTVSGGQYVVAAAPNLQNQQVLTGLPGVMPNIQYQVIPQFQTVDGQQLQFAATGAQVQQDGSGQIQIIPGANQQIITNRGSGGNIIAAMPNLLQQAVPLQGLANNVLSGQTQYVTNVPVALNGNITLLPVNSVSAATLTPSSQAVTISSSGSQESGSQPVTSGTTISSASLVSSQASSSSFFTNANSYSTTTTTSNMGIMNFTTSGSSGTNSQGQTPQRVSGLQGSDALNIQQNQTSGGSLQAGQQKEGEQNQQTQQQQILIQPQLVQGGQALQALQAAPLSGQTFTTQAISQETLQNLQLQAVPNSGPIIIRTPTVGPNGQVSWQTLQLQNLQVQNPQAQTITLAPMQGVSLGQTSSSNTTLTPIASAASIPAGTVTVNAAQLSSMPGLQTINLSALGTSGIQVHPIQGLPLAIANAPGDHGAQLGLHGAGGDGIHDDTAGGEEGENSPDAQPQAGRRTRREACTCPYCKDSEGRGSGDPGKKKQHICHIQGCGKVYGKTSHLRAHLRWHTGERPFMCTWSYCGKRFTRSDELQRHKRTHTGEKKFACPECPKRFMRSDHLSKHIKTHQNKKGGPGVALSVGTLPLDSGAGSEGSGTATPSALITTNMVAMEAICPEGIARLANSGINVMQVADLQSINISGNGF
Oxysterols receptor LXR-beta (Homo sapiens), sequence (P55055 whole entry, looked up, the tested form may be a part): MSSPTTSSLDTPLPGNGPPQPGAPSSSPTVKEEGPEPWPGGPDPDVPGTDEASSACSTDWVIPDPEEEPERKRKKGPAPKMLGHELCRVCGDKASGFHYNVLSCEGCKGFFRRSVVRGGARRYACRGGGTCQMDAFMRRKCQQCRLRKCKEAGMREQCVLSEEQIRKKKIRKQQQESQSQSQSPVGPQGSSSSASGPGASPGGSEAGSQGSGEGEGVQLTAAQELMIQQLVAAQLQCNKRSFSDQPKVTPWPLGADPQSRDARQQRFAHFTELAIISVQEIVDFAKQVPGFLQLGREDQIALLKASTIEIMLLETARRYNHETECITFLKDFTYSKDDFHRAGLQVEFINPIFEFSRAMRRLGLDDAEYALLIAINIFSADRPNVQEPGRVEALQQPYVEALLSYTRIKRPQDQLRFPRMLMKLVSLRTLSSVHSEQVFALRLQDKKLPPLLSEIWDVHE
Glucocorticoid receptor (Homo sapiens), sequence (P04150 whole entry, looked up): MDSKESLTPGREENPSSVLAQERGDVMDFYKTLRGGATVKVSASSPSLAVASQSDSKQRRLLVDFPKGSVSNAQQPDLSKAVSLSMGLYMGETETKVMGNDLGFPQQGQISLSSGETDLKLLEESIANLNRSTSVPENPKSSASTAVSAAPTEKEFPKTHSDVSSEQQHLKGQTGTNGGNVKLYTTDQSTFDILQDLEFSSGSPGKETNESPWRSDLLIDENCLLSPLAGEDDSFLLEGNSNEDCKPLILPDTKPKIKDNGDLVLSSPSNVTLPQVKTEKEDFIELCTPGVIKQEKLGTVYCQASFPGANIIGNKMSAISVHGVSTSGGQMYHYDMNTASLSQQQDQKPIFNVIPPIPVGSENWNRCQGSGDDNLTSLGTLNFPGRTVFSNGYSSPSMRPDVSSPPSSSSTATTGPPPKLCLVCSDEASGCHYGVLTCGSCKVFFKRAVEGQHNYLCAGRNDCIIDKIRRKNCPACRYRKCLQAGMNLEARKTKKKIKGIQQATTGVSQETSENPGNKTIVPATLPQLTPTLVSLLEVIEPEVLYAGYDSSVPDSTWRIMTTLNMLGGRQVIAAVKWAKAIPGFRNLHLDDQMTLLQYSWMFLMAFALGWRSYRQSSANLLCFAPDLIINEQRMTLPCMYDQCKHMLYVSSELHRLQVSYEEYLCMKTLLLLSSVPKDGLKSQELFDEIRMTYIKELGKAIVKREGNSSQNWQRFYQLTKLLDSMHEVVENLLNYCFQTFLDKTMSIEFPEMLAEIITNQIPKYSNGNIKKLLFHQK

Take `CC(C#N)CCC#N` (stereo not given): the outcome in test [1], in test [2], in test [3], in test [4], in test [5] and in test [6] was inactive. For the same compound, the compound was called inactive in test [7], in test [8], in [9], in test [10], in test [11] and in test [12].

Regarding `CCC[CH2][Sn]([CH2]CCC)([CH2]CCC)[O]C(=O)c1ccccc1`, the outcome in test [1], in test [2], in [3], in test [4], in test [5] and in [6] was inactive. Also, the compound was called inactive in [7], in [10], in test [14] and in test [12]. The AC50 (as a rule, the concentration at which the activity in the assay is half-maximal) in test [8] was 0.137 µM (active); in test [13], 0.774 µM (active).

`O=C(NCO)NCO`: the call in [1], in [2], in [3], in [4], in test [5] and in test [6] was inactive. Moreover, the outcome in test [7], in [8], in test [10], in [14] and in test [12] was inactive.

As for `Nc1cccc(Cl)c1`, the compound was called inactive in test [1], in test [2], in test [3], in test [4], in [5] and in test [6]. Also, the result in [8], in test [15], in test [13], in test [9], in test [10] and in test [11] was inactive. Also, the result in test [12] was inactive. The AC50 in test [7] is 0.739 µM (active).

Consider `Clc1ccc(C2(Cn3cncn3)CC(Br)CO2)c(Cl)c1` (stereo not given), for which the outcome in test [1], in test [2], in [4], in test [5], in test [6] and in test [7] was inactive. Further, the result in test [10], in test [16] and in test [12] was inactive. For the same compound, the AC50 in test [3] was 8.75 µM (active); in test [8] it was 6.89 µM (active); in test [13], 6.86 µM (active).

Take `CCCCCCCCC(=O)NCc1ccc(O)c(OC)c1`: the outcome in test [1], in test [2], in test [3], in test [4], in [5] and in [6] was inactive. The outcome in test [7], in [8] and in test [10] was inactive.
